# In PubChem BioAssay (NCATS):
# Results filed as inconclusive are left out. Where a call stands in place of a potency, no number is given. Unmarked numbers belong to inactive results. Activity calls are given as the source filed them. Unless noted, calls come from the whole dose curve; as a rule, active = well fitted curve in the direction sought with a large enough effect; inconclusive = small, poorly fitted or top-dose-only effect, or another doubt; inactive = no such curve, though single readings can be large; an effect the other way counts as inactive or inconclusive.
# Key:
# [1] = target: Calcium and integrin-binding protein 1 (Homo sapiens) (UniProt Q99828); experiment: Primary qHTS for Identification of Calcium Integrin Binding Protein 1 (CIB1) Competitor (AID 1508620);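 note: GST tagged CIB1 binding a fluorescein labelled alphaIIb integrin peptide tracer; top concentration of the series differs between compounds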
# Method in brief: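 Fluorescence polarization competition: GST-tagged CIB1 (1 uM final) preincubated with compound 15 min at room temperature, then FITC-labelled alphaIIb peptide (100 nM final) added. After 15 min at room temperature, polarization read at Ex 480/Em 540.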
# [2] = target: Cytochrome P450 2C9 (Homo sapiens) (UniProt P11712); experiment: Cytochrome P450 family 2 subfamily C member 9 (CYP2C9) small molecule antagonists: luciferase biochemical (cell-free) qHTS assay (AID 1645842; active = well fitted curve in the direction sought with a large enough effect in the repeat runs; an effect the other way counts as inactive or inconclusive; note: nearly all actives have a fitted effect of over 55% in size; note: potency is the fitted concentration of half-maximal effect)
# Method in brief: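 Luminescence, after 20 min with luciferin detection reagent, reflected CYP2C9 turnover during a 1 h NADPH-driven reaction at 37C. Enzyme-substrate mix contained 0.4% bovine serum albumin and was preincubated with compound 10 min at room temperature.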
# [3] = Primary qHTS for inhibitors of nuclear receptor binding SET domain protein 2 (NSD2) in an RCH-ACV wild type WT cells (2C) (AID 1645877); note: nearly all actives have a fitted effect of over 70% in size
# [4] = Primary qHTS for inhibitors of nuclear receptor binding SET domain protein 2 (NSD2) in an isogenic RCH-ACV NSD2 p.E1099K mutant (9B) (AID 1645876); note: nearly all actives have a fitted effect of over 70% in size
# [5] = target: N-terminal Xaa-Pro-Lys N-methyltransferase 1 (Homo sapiens) (UniProt Q9BV86); experiment: Confirmatory qHTS for Inhibitors of N-terminal methyltransferase 1 (NTMT1): MTaseGlo Assay (AID 1645874);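 note: luminescence from SAH made as NTMT1 methylates SPKRIA peptide using SAM; series mostly up to about 100 µM; nearly all actives have a fitted effect of over 65% in size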
# Method in brief: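 NTMT1 (125 nM) preincubated 15 min with compound and 100 uM SAM, then 1 uM SPKRIA peptide added for 30 min at room temperature. SAH detected by MTase-Glo luminescence; normalized to no-enzyme and DMSO controls, fitted to 4-parameter Hill.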
# Sequence of Cytochrome P450 2C9 (Homo sapiens) (P11712 whole entry, looked up): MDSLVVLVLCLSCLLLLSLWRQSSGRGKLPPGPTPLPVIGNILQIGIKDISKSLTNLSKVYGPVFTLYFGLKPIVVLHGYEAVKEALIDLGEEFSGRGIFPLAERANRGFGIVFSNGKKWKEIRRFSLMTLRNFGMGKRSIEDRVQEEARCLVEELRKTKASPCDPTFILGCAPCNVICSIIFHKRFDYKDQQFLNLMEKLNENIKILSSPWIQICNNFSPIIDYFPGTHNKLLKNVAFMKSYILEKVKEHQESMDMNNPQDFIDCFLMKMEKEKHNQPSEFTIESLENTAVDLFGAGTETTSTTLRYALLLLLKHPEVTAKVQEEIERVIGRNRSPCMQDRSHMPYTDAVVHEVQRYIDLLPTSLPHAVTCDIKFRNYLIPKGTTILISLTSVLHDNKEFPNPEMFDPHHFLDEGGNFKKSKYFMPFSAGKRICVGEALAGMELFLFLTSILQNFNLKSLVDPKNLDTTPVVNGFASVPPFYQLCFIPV
# Sequence of Calcium and integrin-binding protein 1 (Homo sapiens) (Q99828 whole entry, looked up): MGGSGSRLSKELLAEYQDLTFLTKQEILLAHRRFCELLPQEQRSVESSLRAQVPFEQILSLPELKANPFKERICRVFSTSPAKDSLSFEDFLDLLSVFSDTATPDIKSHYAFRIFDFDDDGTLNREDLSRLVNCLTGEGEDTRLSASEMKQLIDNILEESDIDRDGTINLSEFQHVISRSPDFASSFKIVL
# Sequence of N-terminal Xaa-Pro-Lys N-methyltransferase 1 (Homo sapiens) (Q9BV86 whole entry, looked up): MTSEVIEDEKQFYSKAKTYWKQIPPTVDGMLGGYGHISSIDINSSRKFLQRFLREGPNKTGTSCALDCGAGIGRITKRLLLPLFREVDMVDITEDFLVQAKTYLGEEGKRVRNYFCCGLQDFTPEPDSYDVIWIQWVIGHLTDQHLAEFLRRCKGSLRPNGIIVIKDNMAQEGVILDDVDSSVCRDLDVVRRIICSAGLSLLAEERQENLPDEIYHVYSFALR
structure (smiles),measurement,setting,value
Cc1[nH]c2ccccc2c1CC(=O)N[C@@H](Cc1ccccc1)C(=O)N(C)c1ccccc1,Potency,[1],inactive
same,Potency,[2],9.52 µM (active)
same,Potency,[3],inactive
CC1(C)C2CC[C@]3(C)C(C(=O)C=C4[C@H]5C[C@@](C)(C(=O)O)CC[C@]5(C)CC[C@]43C)[C@@]2(C)CC[C@@H]1O (stereo partly drawn),Potency,[1],inactive
same,Potency,[4],inactive
CC(C)c1cc2c(c(O)c1O)[C@@]13CCCC(C)(C)C1[C@@H](O)[C@@H]2OC3=O (stereo partly drawn),Potency,[1],inactive
same,Potency,[5],inactive
CC(C)Oc1ccc(-c2nc(-c3cccc4c3CCC4NCCC(=O)O)no2)cc1C#N (stereo not drawn),Potency,[1],inactive
same,Potency,[2],inactive
same,Potency,[4],inactive
same,Potency,[3],inactive
CC(=O)OCC1OC(O[C@H]2CC[C@]34C[C@]35CC(O)[C@]3(C)[C@@H]([C@H](C)CC/C=C(\C)C(=O)O)C(O)C[C@@]3(C)C5CC[C@H]4C2(C)C)C(O)C(O)C1OC1OCC(O)C(O)C1O (stereo partly drawn),Potency,[1],inactive
same,"activity change, negative = viability loss",[4],-5.86% [at 9.23 µM]
CC1(C)CC[C@]2(C(=O)O)CC[C@]3(C)C(=CCC4[C@@]5(C)C[C@@H](O)[C@H](O)[C@](C)(CO)C5CC[C@]43C)[C@@H]2[C@@H]1O (stereo partly drawn),Potency,[1],inactive
same,Potency,[4],inactive
Cc1cn(-c2cc(NC(=O)c3ccc(C)c(Nc4nccc(-c5cnccn5)n4)c3)cc(C(F)(F)F)c2)cn1,Potency,[1],inactive
same,Potency,[2],1.51 µM (active)
same,Potency,[4],inactive
same,Potency,[3],inactive
CC(=O)NC(C(=O)OC1CCC(C)(C)C2CC=C3C(=O)OCC3C12C)C(C)C (stereo not drawn),Potency,[1],inactive
same,Potency,[4],inactive
C=C1C2CCC3CC2(CC(O)C2(O)C1CC(OC1OC(CO)C(O)C(O)C1O)C2(C)C)CC3(C)O (stereo not drawn),Potency,[1],inactive
same,Potency,[4],inactive
